Screens (PubChem)
Nrf2 ARE act = qHTS of Nrf2 Activators; actives 0.31% (n = 410,000); AREc32 ARE-luciferase reporter (MCF7-derived line), luminescence, 24 h; Potency, µM (top dose mostly 46.1 µM), for inactives: at the highest dose activation, usual class: activators; note: potency is the fitted concentration of half-maximal effect; % of control where 0% means no effect; nearly all actives have a fitted effect of over 65% in size
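AREc32 cells carrying an ARE-driven firefly luciferase, 1000 cells/well in OPTI-MEM with 5% FBS, dosed after overnight attachment and incubated 24 hr at 37 deg C. Steady-Glo luminescence read after 30 min at RT.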
IL-2 act = qHTS of IL-2 Activators. activation, % (series mostly up to about 46 µM). AID 652025, 2013. IL-2 activation reporter assay, cell-based qHTS; stimulated with anti-CD3/CD4/CD28 beads; in transgenic mouse T cells. actives 0.065% (n = 360,000); in the data active = activation above about 50%; inconclusive = mostly about 30% to 49%; note: 0% is about no effect
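Screening format: compound pinned onto unstimulated transgenic mouse T cells, 60 min incubation, then anti-CD3/anti-CD4/anti-CD28 bead stimulation for 18 hours at 37 degrees C, followed by EGFP and DsRed detection.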
ELG1 DNA repair = qHTS screen for small molecules that inhibit ELG1-dependent DNA repair in human embryonic kidney (HEK293T) cells expressing luciferase-tagged ELG1; HEK293T ELG1-luciferase reporter, luminescence, 16 h; DNA damage induced by 5-fluorouridine; Potency, µM (titrated, usually from 46.1 µM), for the others: top-dose activity change, negative = inhibition, actives largely listed as inhibitors; actives 2.3% (n = 330,000); AID 504467, 2011; note: potency is the fitted concentration of half-maximal effect; % is set by controls: 0 for no effect and ±100 for the full control effect; nearly all actives have a fitted effect of over 55% in size
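Luminescence from the luciferase reporter, measured 30 min after ONE-Glo reagent at room temperature, was the read-out. Beforehand, 2,000 cells per well were exposed for 16 hr at 37 °C to 5-fluorouridine together with compound or vehicle.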
BRCA1 expr up = qHTS Assay to Identify Small Molecule Activators of BRCA1 Expression. Potency, µM (highest dose often 46.1 µM), inactives show top-dose activation, usual class: activators. AID 624202, 2012. actives 1.1% (n = 380,000). MCF7-BRCA1-FFLuc reporter, luminescence, 48 h; response scale: scaled: vehicle 0%, 10 µM genistein 100%; note: potency is the fitted concentration of half-maximal effect; nearly all actives have a fitted effect of over 80% in size
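Reporter cells (MCF7, BRCA1 promoter-firefly luciferase) received library compounds across a concentration series for 48 h. End-point luminescence was measured and concentration-effect curves derived after normalization.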
An asterisk follows results filed as active; ? = inconclusive; . = no result shown; [ ] = remark or other dose. A selection: hits, their analogues and other compounds. The true share with any hit is near 3.1%. Unless noted, calls come from the whole dose curve; as a rule, active = well fitted curve in the direction sought with a large enough effect; inconclusive = small, poorly fitted or top-dose-only effect, or another doubt; inactive = no such curve, though single readings can be large; an effect the other way counts as inactive or inconclusive.

SMILES	Nrf2 ARE act	IL-2 act	ELG1 DNA repair	BRCA1 expr up
Clc1ccc2c(c1)C1OCCC1C(c1ccco1)N2 (stereo unspecified)	5.6µM*	-1	?	22%
COc1cc(NC(=O)CSc2nnc3n2C(C)(C)Cc2ccccc2-3)cc(OC)c1	0%	-1	22µM*	2%
Cc1c(C(=O)N2CCCCC2)oc2ccc(Br)cc12	4%	0	?	?
O=C(CN1CCN(S(=O)(=O)N2CCOCC2)CC1)Nc1cc(Cl)ccc1Cl	0%	-1	21µM*	-14%
Nc1c(C(=O)Nc2ccc3c(c2)OCCO3)nnn1Cc1cccc(Cl)c1	4%	0	?	3.2µM*
O=c1cc(C(Cl)(Cl)Cl)oc2c1ccc1ccccc12	13µM*	-3	15%	-75%
COc1cc(CNc2ccc(N3CCCCC3)cc2)ccc1OCC(=O)NC(C)(C)C	8%	-2	9.2µM*	-16%
O=c1cc(-c2cccs2)oc2ccc(Cl)cc12	11µM*	-1	?	57%
NC(=O)C1CCN(c2nc(-c3cccc(Cl)c3)cs2)CC1	0%	-1	?	4µM*
Oc1c(Cl)cc(Cl)cc1/C=C/c1ccc2cccc(O)c2n1	?	2	23µM*	-65%
c1cc2c(cn1)cnc1cscc12	0%	0	8.2µM*	27%
COc1cc(/C=N/NC(=O)c2ccoc2C)ccc1O	0%	0	?	?
COC(=O)c1cc(-c2ccccc2)sc1N	16µM*	-2	?	0%
CC1(c2nnc(-c3cccc(Cl)c3)o2)CC(c2ccc(Cl)cc2)=NO1 (stereo unspecified)	4%	1	.	-1%
Cc1cc(C)c2cc(CN(CCO)C(=O)Nc3ccc(Cl)cc3)c(=O)[nH]c2c1	9%	1	18µM*	-59%
COc1ccc(NC(=O)c2cc(-c3cccs3)on2)c(OC)c1	1.3µM*	0	5%	-8%
Cc1cc(C(=O)COC(=O)c2ccc(Cl)c(S(N)(=O)=O)c2)c(C)n1CC1CCCO1 (stereo unspecified)	0%	-1	?	11µM*
COC(=O)c1c(NC(=O)CN2CCN(Cc3ccc4c(c3)OCO4)CC2)sc(C)c1C	4%	-2	8.2µM*	5%[1.84 µM]
N#CC1=C(N)C(C#N)(C#N)C(c2cccnc2)C2CC(c3ccccc3)CC=C12 (stereo unspecified)	?	0	?	-14%
Cc1ccc(Nc2nc(NCCO)nc3c2cnn3C)cc1Cl	6%	0	?	-64%
CN(C)c1cccc(C(=O)NC2CCCCCC2)c1	0%	-1	?	10µM*
Cn1/c(=N\NC(=O)c2ccccc2Cl)sc2ccccc21	4%	0	?	11µM*
CCOc1ccc(/C=C/c2nc(C#N)c(Nc3ccc(OC)cc3)o2)cc1	4%	.	.	.
O=C(NCC1OCCc2ccccc21)c1ccco1 (stereo unspecified)	11µM*	0	30%	-38%
Cc1ccc(C)c(Nc2nc(-c3ccccc3)c3cc(Br)ccc3n2)c1	-1%	.	.	.
SMILES	Nrf2 ARE act	IL-2 act	ELG1 DNA repair	BRCA1 expr up
O=C1c2cccc3cccc(c23)C(=O)N1CC1CCN(S(=O)(=O)c2ccccc2)CC1	2%	2	.	-3%
O=[N+]([O-])c1ccc(N2CCN(CCOc3nonc3-c3ccccc3)CC2)c(Cl)c1	0%	0	-7%	-2%
COC(CNC(=O)c1cn(C)c2ccc(S(=O)(=O)N(C)C3CCCCC3)cc2c1=O)OC	-1%	0	5.2µM*	-24%
COc1ccc2c(c1)-c1nc(NC(=O)c3ccc(OC)c(Br)c3)sc1CC2	0%	.	.	.
Cc1ccc(C)n1-c1nnc(N2CCCC(C(=O)NCc3ccc(F)cc3)C2)s1 (stereo unspecified)	3%	.	.	0%
O=C(NN=Cc1ccccc1O)c1cccc([N+](=O)[O-])c1	-2%	-1	.	-112%
CN(C=O)c1ccc(CSc2ccccc2)cc1	5%	-1	.	8.9µM*
COc1ccc(N2CCN(C(CNS(=O)(=O)c3ccc4c(c3)OCCO4)c3ccco3)CC2)cc1 (stereo unspecified)	1%	0	15µM*	-48%
CN(C)/C=C1\N=C(c2ccc3c(c2)OCO3)OC1=O	0%	-3	?	7.9µM*
O=C(Nc1ccc(Cl)cc1)c1cc(S(=O)(=O)N2CCOCC2)cs1	2%	-2	15µM*	-59%
O=C(CN1CCCC1)Nc1nnc(-c2cccs2)s1	11µM*	1	?	8%
CCSc1nnc(NC(=O)c2ccccc2C)s1	0%	-1	?	10µM*
COc1ccc(/C=C2\SC(=S)N(CCC(=O)Nc3ccccc3C(=O)O)C2=O)cc1	0%	0	2%	-50%
COc1ccc(Oc2c(Cl)cnn(-c3ccc(F)cc3)c2=O)cc1	?	0	?	-30%
CCOc1ccc(C2=CS/C(=C(\C#N)c3nnc4n3CCCCC4)N2CC)cc1	1%	-2	?	-32%
Cc1nc(SCc2cc(=O)c3cccc(F)c3[nH]2)n[nH]1	0%	.	.	.
Oc1ccc(/C=N/Nc2ncc(Cl)cc2Cl)cc1	12%	0	?	13µM*
COc1ccc(CNC(=O)c2nc(Cn3nc(C)c(Br)c3C)no2)cc1OC	0%	.	.	4%
CSc1ccc(/C=C/c2nc3ccccc3n2S(=O)(=O)c2ccc(Br)cc2)cc1	-3%	.	.	-10%
CC1(C)CC(=O)c2cc(C(=O)Nc3ccc(Br)cc3)c(=O)[nH]c2C1	0%	.	.	.
CCCc1cc(=O)n2[nH]c(NCc3ccccc3OC)nc2n1	10%	.	.	.
C=CCNC(=O)Nc1ccc2oc(C)nc2c1	-1%	0	24%	2%
CCOC(=O)c1cnc(N2CCN(c3ccc(C)cc3C)CC2)c2ccccc12	0%	.	.	.
COC(=O)[C@@]12C[C@@H](CC(=O)NCCC(C)C)C(=O)N(Cc3cccc4ccccc34)C1=CCC(C)(C)C2	.	-1	.	.
FC(F)(F)COc1cc(-c2nnc(SCc3ccccc3)n2Cc2ccco2)cc(OCC(F)(F)F)n1	0%	0	18µM*	-39%
O=C(Nc1ccc(N2CCCCC2)cc1)c1ccc(F)cc1	2%	0	?	?
COc1ccc(CNc2nc3ccccc3n2C)c(OC)c1	0%	1	?	?
COc1ccc(Cn2nnc3c(=O)[nH]c(C4CCCN(C(=O)c5ccc(C)cc5)C4)nc32)cc1 (stereo unspecified)	6%	.	.	.
CCN(CC)S(=O)(=O)c1ccc(N2CCOCC2)c(NC(=O)C23CC4CC(CC(Cl)(C4)C2)C3)c1	1%	0	9.2µM*	-46%
